For some assays here: Results with a measured potency or affinity are listed apart. Active and inactive are the calls of the source.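 Rule for the calls, unless noted: active = fluorescence ratio normalized to control raised more than 50% in primary screen plus both repeat runs; inactive = the rest.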

Test [1] concerns TRPC4 beta (transient receptor potential cation channel C4), mouse. Kind of test: TRPC4 cation channel opening, retest – cell-based, Fluo4 calcium, HEK293 TRPC4beta/mu-opioid, duplicates, 10 µM, confirmation (AID 2426).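 For activation: percent rise of integrated ratio over buffer wells lacking compound which define 0%.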 The note with it: Fluo4 calcium fluorescence, at 10 µM; stronger effect = higher value.
Test [2] concerns transient receptor potential cation channel C4 beta (TRPC4), mouse. Kind of test: TRPC4 cation channel opening, second retest – cell-based, second round, Fluo4, HEK293 TRPC4beta/mu-opioid, 1 µM, confirmation (AID 2461;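 active = primary screen active and over 50% activation in each of two duplicate runs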). The note with it: Fluo4 calcium fluorescence, at 1 µM; stronger effect = higher value.
Test [3] has as its system TRPC4 (transient receptor potential cation channel C4 beta), mouse. Put plainly: potentiation of DAMGO EC20 TRPC4 response – cell-based, second round, Fluo-4, HEK293 TRPC4beta/mu-opioid, 1 µM, confirmation (AID 2554;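 active = primary screen hit whose fluorescence ratio, in both repeats, exceeds the weak agonist control mean by 3 SD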). The note with it: DAMGO EC20, Fluo-4 calcium flux, at 1 µM; stronger effect = higher value. For orientation: Calcium assays in cells follow changes in intracellular calcium, usually with a dye or a luminescent sensor.

The test system of test [4] is TRPC4 beta (transient receptor potential cation channel C4), mouse. Put plainly: potentiation of DAMGO EC20 TRPC4 response – cell-based, Fluo-4, HEK293 TRPC4beta/mu-opioid, confirmation (AID 2555;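 active = primary screen hit whose calcium fluorescence ratio, in both repeats, exceeds the weak agonist control mean by 3 SD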). The note with it: DAMGO EC20, Fluo-4 calcium flux, at 10 µM; stronger effect = higher value.
In test [5] the target is Short transient receptor potential channel 4 (Mus musculus) (UniProt Q9QUQ5). Put plainly: blockers of DAMGO-evoked TRPC4 calcium flux – cell-based, Fluo4, HEK293 TRPC4beta/mu-opioid, confirmation (AID 2636;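 active = calcium signal cut by more than 3 SD below the full-agonist control yet still positive, in both repeats and the earlier primary screen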). The note with it: at 10 µM; stronger effect = higher value.
For test [6] the target is unchanged. Kind of test: blockers of DAMGO-evoked TRPC4 calcium flux – cell-based, second round, Fluo4, HEK293 TRPC4beta/mu-opioid, 1 µM, confirmation (AID 2637;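 active = calcium signal ratio cut to more than 3 SD under the fully stimulated control mean yet still positive, in both repeats and the primary screen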). The note with it: at 1 µM; stronger effect = higher value.
Test [7] has the same target. Put plainly: potentiation of DAMGO-evoked TRPC4 calcium signal – cell-based, HEK293 TRPC4/mu-opioid, Fluo-4 calcium, EC20 DAMGO, dose response (AID 434941;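 active = earlier screen potentiator hit that boosts the TRPC4 ion channel at some dose, with a dose response; inactive = no potentiation, no dose response, or not a prior hit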;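 note: calcium entry triggered by an EC20 dose of DAMGO at the co-expressed mu-opioid receptor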).
The target is the same in test [8]. Put plainly: block of DAMGO-driven TRPC4 calcium entry – cell-based, HEK293 TRPC4/mu-opioid, Fluo-4 calcium, dose response (AID 434942;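 active = primary screen inhibitor hit that blocks the TRPC4 channel at some tested dose, yielding a dose curve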).
Test [9] concerns the target Short transient receptor potential channel 6 (Mus musculus) (UniProt Q61143). Kind of test: TRPC6 blockade by TRPC4 inhibitor hits – cell-based, HEK293, membrane potential dye, duplicate, selectivity assay for TRPC4 inhibitor project, confirmation (AID 434948;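 active = active in primary screen and both duplicates, each dropping signal beyond three positive-control SD with fluorescence still positive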). The note with it: HEK293 TRPC6, membrane potential dye fluorescence, at 10 µM, stimulated with maximal-effect acetylcholine; stronger effect = higher value.

Test [10] shares this target. Put plainly: TRPC6 opening by TRPC4 activator hits – cell-based, HEK293, membrane potential dye, duplicate, selectivity assay for TRPC4 activator project, confirmation (AID 434950;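 active = membrane potential signal rise above negative control mean plus 3 SD in both duplicates, also active in the earlier TRPC4 screen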;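 for activation: 0% = buffer only wells and 100% = acetylcholine maximal-effect wells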). The note with it: HEK293 TRPC6, membrane potential fluorescence, at 10 µM; activation: stronger effect = higher value; outcome: activation.
The target is the same in test [11]. Put plainly: positive modulators of mouse TRPC6 channel – HEK293 cells, membrane potential dye, duplicate, selectivity assay for TRPC4 potentiator project, confirmation (AID 434952;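 active = compound raising the membrane signal above positive-control mean plus 3 SD in both repeats, and a primary screen hit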). The note with it: HEK293 TRPC6, membrane potential dye fluorescence, at 10 µM, maximal acetylcholine added after compound; stronger effect = higher value.
Test [12] addresses Short transient receptor potential channel 4 (Mus musculus) (UniProt Q9QUQ5). Put plainly: calcium flux activators in TRPC4/5HT1a cells, counter-screen for TRPC4 activator project, cell-based, second counter screen, HEK293 TRPC4/5HT1a, Fluo-4 (AID 434977;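 active = calcium signal rise above buffer-control mean plus 5 SD in both duplicates, and also a hit in the primary screen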;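 note: plate controls were assay buffer for no effect and maximal serotonin response for full effect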). The note with it: Fluo-4 calcium flux, at 10 µM; stronger effect = higher value.
Test [13] can be described thus: serotonin-gated TRPC4 signal block – cell-based, second counter screen, HEK293 TRPC4/5HT1a, Fluo-4, counter-screen for TRPC4 inhibitor project, confirmation (AID 434978;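 active = primary screen active whose calcium signal fell more than 3 SD beyond the full-serotonin control mean in both duplicate plates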;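 note: serotonin given first at submaximal then at maximal dose after compound preincubation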). The note with it: Fluo-4 calcium flux, at 10 µM, serotonin added to trigger calcium flux; stronger effect = higher value. (A counterscreen serves to expose hits that act by an unwanted route or on another target.)

Test [14] relates to TRPC4 (mouse), co-expressed with 5HT1a in HEK293. Kind of test: enhancement of serotonin-evoked TRPC4 response – cell-based, second counter screen, HEK293 TRPC4/5HT1a, Fluo-4, counter-screen for TRPC4 potentiator project, confirmation (AID 434979;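 active = signal rise over 3 SD above mean of control wells given weak agonist, in both repeats and first screen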). The note with it: Fluo-4 calcium flux, at 10 µM, serotonin added at its EC20 dose; stronger effect = higher value.
The nature of test [15]: nonspecific calcium rise without TRPC4 – cell-based, HEK293 mu-opioid receptor line, counter-screen for TRPC4 activator project, confirmation (AID 449723;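 active = hit in primary screen, with calcium signal over 5 SD above buffer well mean in both duplicates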;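 note: counter screen cells carry the mu-opioid receptor alone and lack TRPC4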). The note with it: HEK293 mu-opioid cells, Fluo-4 calcium fluorescence, at 10 µM; stronger effect = higher value.
Test [16] is described as follows: nonspecific potentiation of DAMGO calcium response – cell-based, HEK293 mu-opioid receptor line, counter-screen for TRPC4 allosteric potentiator project, confirmation (AID 449724;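 active = calcium signal rise more than 3 SD above the low-dose agonist control mean, in both duplicate plates and the primary screen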;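 note: HEK293 cells carrying mu-opioid receptor only with no TRPC4 channel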). The note with it: HEK293 mu-opioid receptor cells, Fluo-4 calcium flux, at 10 µM, compound added before EC20 DAMGO stimulus; stronger effect = higher value.
Test [17] can be described thus: nonspecific flux increase, KCNQ1-free cells – parental CHO cells, counter-screen for KCNQ1 potentiator project (AID 493006;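 active = duplicate-averaged activation above buffer control mean plus 5 SD of those controls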;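 note: fluorescence ratio of max minus min over baseline after K+ and Tl+ depolarization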). The note with it: parental CHO-K1 cells, FluxOR thallium flux, at 10 µM; stronger effect = higher value.
The target in test [18] is Potassium voltage-gated channel subfamily KQT member 1 (Homo sapiens) (UniProt P51787). Put plainly: enhancement of KCNQ1 channel thallium flux – FluxOR thallium flux, CHO cells, duplicates, confirmation (AID 493007;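 active = potentiation averaged over duplicate wells exceeding buffer-only control mean by more than 3 SD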;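 note: 0% = buffer-only wells and 100% = R-L3 activator control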). The note with it: KCNQ1 cell line, FluxOR thallium flux fluorescence, at 10 µM; stronger effect = higher value, % of reference activator effect, buffer zero.
Test [19] has as its target Potassium voltage-gated channel subfamily KQT member 2 (Rattus norvegicus) (UniProt O88943). Kind of test: KCNQ2 thallium flux enhancement – KCNQ2-CHO-K1 cells, selectivity assay for KCNQ1 potentiator project (AID 493009;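 active = mean duplicate potentiation above the buffer control mean plus 5 SD of buffer wells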;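 note: assay conditions were tuned for KCNQ1 rather than KCNQ2 modulators; signal is max minus min fluorescence divided by baseline after thallium stimulus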). The note with it: FluxOR thallium flux fluorescence, at 10 µM; stronger effect = higher value, scaled: buffer 0, activator control 100.
Test [20] deals with Potassium voltage-gated channel subfamily KQT member 1 (Homo sapiens) (UniProt P51787). Kind of test: KCNQ1 activators by electrophysiology – IonWorks patch clamp, KCNQ1-CHO cells, orthogonal assay for KCNQ1 potentiator project, confirmation (AID 493184;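 active = current rise at least 3 SD above the untreated control mean in each of two repeat wells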). The note with it: automated patch clamp current, at 10 µM; stronger effect = higher value. Background: In patch-clamp work, channel activity is measured electrically.

Chain of Short transient receptor potential channel 6 (Mus musculus) (Q61143 whole entry, looked up): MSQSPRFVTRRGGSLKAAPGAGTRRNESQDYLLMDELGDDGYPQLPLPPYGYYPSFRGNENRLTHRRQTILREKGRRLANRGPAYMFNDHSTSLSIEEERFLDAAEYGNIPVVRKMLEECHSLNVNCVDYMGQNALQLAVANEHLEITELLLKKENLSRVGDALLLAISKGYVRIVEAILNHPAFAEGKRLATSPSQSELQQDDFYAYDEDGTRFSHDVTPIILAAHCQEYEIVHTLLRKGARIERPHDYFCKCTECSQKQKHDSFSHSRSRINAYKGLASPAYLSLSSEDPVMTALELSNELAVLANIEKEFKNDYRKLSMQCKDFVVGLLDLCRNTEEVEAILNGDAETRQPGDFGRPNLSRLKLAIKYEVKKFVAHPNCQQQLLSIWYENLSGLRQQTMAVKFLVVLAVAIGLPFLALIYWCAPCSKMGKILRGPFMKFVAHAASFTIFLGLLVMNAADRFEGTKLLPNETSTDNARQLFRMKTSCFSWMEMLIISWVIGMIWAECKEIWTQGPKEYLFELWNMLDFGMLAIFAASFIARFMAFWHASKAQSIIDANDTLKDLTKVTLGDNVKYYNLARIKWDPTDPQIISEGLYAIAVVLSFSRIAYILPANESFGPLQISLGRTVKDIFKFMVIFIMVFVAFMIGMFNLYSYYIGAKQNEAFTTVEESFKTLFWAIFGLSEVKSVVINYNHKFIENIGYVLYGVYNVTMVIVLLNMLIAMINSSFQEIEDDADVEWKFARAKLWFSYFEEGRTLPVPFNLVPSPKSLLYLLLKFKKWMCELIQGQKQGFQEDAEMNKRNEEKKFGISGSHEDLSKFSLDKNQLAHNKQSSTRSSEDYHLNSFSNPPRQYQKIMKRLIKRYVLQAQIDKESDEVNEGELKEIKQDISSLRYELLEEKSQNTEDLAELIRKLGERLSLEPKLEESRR
Chain of Potassium voltage-gated channel subfamily KQT member 1 (Homo sapiens) (P51787 whole entry, looked up): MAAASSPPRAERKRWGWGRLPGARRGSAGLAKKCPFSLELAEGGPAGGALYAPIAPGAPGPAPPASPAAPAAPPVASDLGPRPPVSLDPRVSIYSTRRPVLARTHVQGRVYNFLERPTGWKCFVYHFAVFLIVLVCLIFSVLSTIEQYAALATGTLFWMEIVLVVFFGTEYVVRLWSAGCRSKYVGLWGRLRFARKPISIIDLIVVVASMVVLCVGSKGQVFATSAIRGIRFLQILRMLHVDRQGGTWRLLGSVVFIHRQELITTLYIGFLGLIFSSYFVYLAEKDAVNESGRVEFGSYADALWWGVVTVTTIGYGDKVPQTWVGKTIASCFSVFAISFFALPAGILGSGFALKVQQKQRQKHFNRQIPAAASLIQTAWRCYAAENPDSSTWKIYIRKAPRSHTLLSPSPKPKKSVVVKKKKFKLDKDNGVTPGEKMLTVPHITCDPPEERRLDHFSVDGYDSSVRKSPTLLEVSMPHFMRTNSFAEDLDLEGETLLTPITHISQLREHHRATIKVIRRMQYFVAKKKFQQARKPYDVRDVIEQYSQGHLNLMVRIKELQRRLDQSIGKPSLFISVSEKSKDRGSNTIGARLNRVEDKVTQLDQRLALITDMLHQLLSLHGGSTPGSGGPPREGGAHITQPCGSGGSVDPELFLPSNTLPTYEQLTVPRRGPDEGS
Chain of Short transient receptor potential channel 4 (Mus musculus) (Q9QUQ5 whole entry, looked up): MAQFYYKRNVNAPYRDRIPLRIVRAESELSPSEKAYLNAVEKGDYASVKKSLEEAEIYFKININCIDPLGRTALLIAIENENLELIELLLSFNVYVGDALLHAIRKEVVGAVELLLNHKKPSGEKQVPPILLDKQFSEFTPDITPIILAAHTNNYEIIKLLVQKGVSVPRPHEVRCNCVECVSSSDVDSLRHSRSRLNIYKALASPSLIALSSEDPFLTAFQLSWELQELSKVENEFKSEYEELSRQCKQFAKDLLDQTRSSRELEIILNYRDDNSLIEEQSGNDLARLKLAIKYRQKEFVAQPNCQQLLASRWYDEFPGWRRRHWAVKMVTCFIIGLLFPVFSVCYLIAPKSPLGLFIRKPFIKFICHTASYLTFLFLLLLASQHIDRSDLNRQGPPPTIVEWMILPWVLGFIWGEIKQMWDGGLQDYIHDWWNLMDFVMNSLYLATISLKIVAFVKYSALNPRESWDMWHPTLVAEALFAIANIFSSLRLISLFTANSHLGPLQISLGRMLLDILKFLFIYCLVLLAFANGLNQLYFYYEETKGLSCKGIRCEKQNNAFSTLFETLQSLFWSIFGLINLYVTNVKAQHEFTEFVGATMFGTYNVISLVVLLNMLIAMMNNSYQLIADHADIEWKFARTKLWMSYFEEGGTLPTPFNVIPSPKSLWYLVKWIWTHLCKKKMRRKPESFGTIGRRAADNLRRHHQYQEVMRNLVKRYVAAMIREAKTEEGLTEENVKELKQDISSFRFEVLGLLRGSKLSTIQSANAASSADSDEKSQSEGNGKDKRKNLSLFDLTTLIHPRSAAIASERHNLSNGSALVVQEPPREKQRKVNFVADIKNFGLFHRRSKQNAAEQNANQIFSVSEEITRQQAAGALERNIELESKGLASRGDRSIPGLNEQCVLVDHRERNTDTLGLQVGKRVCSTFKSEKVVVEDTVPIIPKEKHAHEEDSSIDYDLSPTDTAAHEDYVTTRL
Chain of Potassium voltage-gated channel subfamily KQT member 2 (Rattus norvegicus) (O88943 whole entry, looked up): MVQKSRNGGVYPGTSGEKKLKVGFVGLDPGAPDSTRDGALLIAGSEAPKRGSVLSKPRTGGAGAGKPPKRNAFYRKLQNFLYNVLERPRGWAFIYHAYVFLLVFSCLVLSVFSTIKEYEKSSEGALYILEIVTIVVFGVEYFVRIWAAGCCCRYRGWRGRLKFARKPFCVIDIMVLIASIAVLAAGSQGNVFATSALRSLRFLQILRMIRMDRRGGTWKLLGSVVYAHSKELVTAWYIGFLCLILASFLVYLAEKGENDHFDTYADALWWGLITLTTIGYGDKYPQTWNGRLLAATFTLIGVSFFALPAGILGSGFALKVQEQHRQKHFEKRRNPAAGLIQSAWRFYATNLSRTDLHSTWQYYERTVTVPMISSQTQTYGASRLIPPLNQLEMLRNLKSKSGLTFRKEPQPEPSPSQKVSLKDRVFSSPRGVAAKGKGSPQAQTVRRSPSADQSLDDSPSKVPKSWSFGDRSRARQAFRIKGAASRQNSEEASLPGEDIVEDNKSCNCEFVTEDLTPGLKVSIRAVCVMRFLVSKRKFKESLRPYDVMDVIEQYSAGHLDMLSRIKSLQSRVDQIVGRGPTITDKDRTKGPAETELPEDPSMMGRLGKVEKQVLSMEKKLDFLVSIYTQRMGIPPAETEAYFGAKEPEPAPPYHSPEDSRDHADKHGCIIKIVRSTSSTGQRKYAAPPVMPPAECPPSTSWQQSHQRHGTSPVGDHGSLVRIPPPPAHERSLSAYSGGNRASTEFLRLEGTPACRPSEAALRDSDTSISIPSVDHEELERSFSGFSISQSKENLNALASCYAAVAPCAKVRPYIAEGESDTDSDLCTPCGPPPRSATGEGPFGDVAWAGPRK

For `Cc1cccc(C(=O)NNC(=S)NC(=O)c2cccs2)c1`, the activation is 158% (active) in test [1], 124% (active) in [12], 36.4% (active) in test [15] and 142% (active) in test [17]. Moreover, the outcome in test [2], in test [3], in test [4], in test [5], in test [6] and in test [7] was inactive. The outcome in [8], in [9], in test [10], in [11], in test [13] and in [14] was inactive. The result in [16] and in test [20] was inactive. For the same compound, the values for the potentiation in test [18] and in test [19] were 91% (active) and 226% (active), respectively.
With `Cc1cc(OCCCCn2ccnc2)cc(C)c1Cl`, the activation in test [1] was 102% (active); in test [10] it was 50% (active); in test [12] it was 20.1% (active). The result in [2], in [3], in [4], in test [5], in test [6] and in test [7] was inactive. For the same compound, the result in test [8], in [9], in [11], in [13], in test [14] and in test [15] was inactive. The outcome in test [16] was inactive.
As to `Cc1ccc(C)c(OCCCCCn2ccnc2)c1`, the activation in [1] is 174% (active); in [10], 49% (active); in [12] it was 25.7% (active). Besides, the result in test [2], in test [3], in test [4], in test [5], in [6] and in test [7] was inactive. The outcome in [8], in test [9], in test [11], in test [13], in test [14] and in test [15] was inactive. Further, the outcome in [16] was inactive.
On to `O=C(NNC(=S)NC(=O)C12CC3CC(CC(C3)C1)C2)c1ccncc1`, for which the activation in test [1] was 192% (active); in test [12], 126% (active); in test [15] it was 44.2% (active). In addition, the outcome in test [2], in test [3], in [4], in test [5], in test [6] and in test [7] was inactive. The outcome in [8], in test [9], in [10], in test [11], in [13] and in test [14] was inactive. Moreover, the outcome in test [16] was inactive.
`O=c1c2cc(Br)ccc2nc(-c2ccc(Cl)cc2)n1O`: the activation was 268% (active) in [1], 102% (active) in test [12], 31.7% (active) in test [15] and 654% (active) in test [17]. Further, the outcome in test [2], in test [3], in test [4], in test [5], in [6] and in test [7] was inactive. Besides, the result in [8], in test [9], in [10], in [11], in test [13] and in test [14] was inactive. In addition, the result in test [16] and in [20] was inactive. For the same compound, the figures for the potentiation in [18] and in [19] were 354% (active) and 708% (active), respectively.
Turning to `CSCCC(NS(=O)(=O)c1ccc2c(c1)c(=O)n(C)c(=O)n2C)C(=O)NC1CCN(Cc2ccccc2)CC1` (centres undefined), the outcome in [1], in test [2], in test [3], in test [4], in test [5] and in test [6] was inactive. In addition, the result in [7], in test [8], in [9], in test [10], in [11] and in test [13] was inactive. Also, the result in test [14], in [15] and in [16] was inactive. The activation in [12] is 8.04% (active).

Values taken from PubChem BioAssay.
